Data: PubChem BioAssay (NCATS)
Inconclusive results are not listed. Values without a mark were called inactive. Calls of active or inactive are those of the source. Unless noted, the call rests on the fitted dose curve; in most records, active means well fitted curve in the direction sought with a large enough effect; inconclusive means small, poorly fitted or top-dose-only effect, or another doubt; inactive means no such curve, though single readings can be large; an effect the other way counts as inactive or inconclusive.

How the values were obtained:
[1] = P-glycoprotein substrates identified in KB-3-1 adenocarcinoma cell line, qHTS therapeutic library screen (AID 1346986);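 further: potency means the concentration at half of the fitted maximal effect; potency is for cytotoxicity meaning loss of cell viability; nearly all actives have a fitted effect of over 60% in size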
In short: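 In 1536-well format, 500 cells/well received pinned compound titrations and were incubated 72 h, 5% CO2. Viability was read by CellTiter-Glo; cytotoxic if AC50 < 10 uM and efficacy >50%.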

[2] = NCATS anti-infectives library activity on HEK293 viability as a counter-qHTS vs the C. elegans viability qHTS (AID 1745854); further: on the % scale 0 is the no-effect control and ±100 the full control effect
In short: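 Cytotoxicity counter-screen to a worm viability qHTS: CellTiter-Glo luminescence read 10 min after reagent addition. Compounds (final up to 41.7 uM, a 1:5 dilution series) incubated 24 hr at 37C with 1,500 HEK293 cells per well; digitonin control.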

Furin (Homo sapiens) = Furin (Homo sapiens) (UniProt P09958); experiment: Furin counterscreen qHTS for Zika virus inhibitors (AID 1347149); further: nearly all actives have a fitted effect of over 70% in size; further: potency means the concentration at half of the fitted maximal effect;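 on activity change, negative = inhibition: purified recombinant full-length human furin enzyme at 5 nM; fluorescence gain from furin cutting a BOC-RVRR-AMC peptide substrate over 15 min; top concentration of the series differs between compounds; plate controls were no-inhibitor control for no effect and no-enzyme control for full effect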
In short: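 Counterscreen measures cleavage of 2 microM BOC-RVRR-AMC, below its ~15 microM Km, by 5 nM full-length human furin at pH 7.0 after a 15-min compound preincubation. Inhibition derives from the 15-min fluorescence increase at 37C.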

[3] = test system: Zika virus NS2B-NS3 protease (unlinked complex); experiment: Confirmatory screen GU AMC qHTS for Zika virus inhibitors (AID 1347153);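 further: enzyme at 25 nM with substrate at 10 µM below its Km of 18.3 µM; potency means the concentration at half of the fitted maximal effect; nearly all actives have a fitted effect of over 70% in size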
In short: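 Fluorescence change (ex 340/em 450 nm) over 15 min, ~20% substrate conversion, normalized to no-inhibitor and no-enzyme controls, then Hill-fitted. Unlinked protease at 25 nM; AMC peptide 10 µM.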

[4] = Confirmatory screen GU Rhodamine qHTS for Zika virus inhibitors qHTS (AID 1347157); further: potency means the concentration at half of the fitted maximal effect; nearly all actives have a fitted effect of over 70% in size
In short: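 Noncovalent NS2B hydrophilic domain/NS3 protease complex (25 nM final) in 10 mM Tris-HCl pH 8.0, 0.01% Tween 20, preincubated 15 min with compounds (up to 114 microM), then 1.5 microM Rhodamine110 substrate. Fluorescence change over 15 min fitted to 4-parameter Hill.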

[5] = test system: Zika virus NS2B-NS3 protease (linked); experiment: 384 well plate NINDS AMC confirmatory qHTS for Zika virus inhibitors (AID 1347163); further: potency means the concentration at half of the fitted maximal effect; nearly all actives have a fitted effect of over 50% in size
In short: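 Fluorescence at 355/460 nm was read after 25 minutes of cleavage of 30 microM Ac-VKTGKR-AMC at room temperature, in the dark. Before substrate addition, compounds (up to 1 mM final) sat ~15 minutes with 5, 30 or 60 nM linked protease. Signals were normalized to no-enzyme and no-inhibitor wells.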

[6] = Vero cells viability qHTS for Zika virus inhibitors (AID 1347167); further: potency means the concentration at half of the fitted maximal effect
In short: (§1)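 qHTS titration; 24-48 h compound exposure, 37 degrees C/5% CO2; DMEM, 4% FBS; CellTiter Glo ATP luminescence.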

[7] = HepG2 cells viability qHTS for Zika virus inhibitors (AID 1347168); further: on the % scale 0 is the no-effect control and ±100 the full control effect
In short: as §1

[8] = biological target: Cytochrome P450 3A4 (Homo sapiens) (UniProt P08684); experiment: Cytochrome P450 family 3 subfamily A member 4 (CYP3A4) small molecule antagonists: luciferase qHTS assay (AID 1645841; active means well fitted curve in the direction sought with a large enough effect in the repeat runs; an effect the other way counts as inactive or inconclusive; further: nearly all actives have a fitted effect of over 45% in size)
In short: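 P450-Glo CYP3A4 enzyme with proluciferin substrate preincubated 10 min with compound at room temperature, then NADPH regeneration 1 h. Luciferin detection reagent added for 20 min; luminescence recorded. Ketoconazole positive control.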

[9] = biological target: Calcium and integrin-binding protein 1 (Homo sapiens) (UniProt Q99828); experiment: Confirmatory qHTS for Identification of Calcium Integrin Binding Protein 1 (CIB1) Competitor (AID 1508617); further: on the % scale 0 is the no-effect control and ±100 the full control effect; nearly all actives have a fitted effect of over 65% in size
In short: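 Confirmatory qHTS measures displacement of a FITC-alphaIIb peptide (100 nM) from CIB1-GST (1 uM) by fluorescence polarization. Calcium-containing HEPES buffer, pH 7.4; two 15 min room-temperature incubations.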

[10] = ZIKV-mCherry secondary qHTS for Zika virus inhibitors (AID 1347158); further: potency means the concentration at half of the fitted maximal effect
In short: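 Percent infection is the share of Hoechst-identified Vero nuclei with mCherry signal above 450 RFU (3 SD over negative controls). Cells were infected with recombinant ZIKV-mCherry at MOI 1 after compound addition and imaged 48–72 h later.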

[11] = test system: Zika virus NS2B-NS3 protease (linked construct); experiment: 384 well plate NINDS Rhodamine confirmatory qHTS for Zika virus inhibitors (AID 1347164);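 further: fluorescence from protease cleavage of Ac-LKRR-rhodamine 110 substrate; nearly all actives have a fitted effect of over 65% in size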; further: potency means the concentration at half of the fitted maximal effect;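 on activity change, negative = inhibition: top concentration of the series differs between compounds; plate controls were no-inhibitor control for no effect and no-enzyme control for full effect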
In short: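 Enzyme (final 5/30/60 nM) + cpd (DMSO), ~15 min; add Ac-LKRR-Rd 10 microM final; 25 min RT, dark; FI ex 485/em 538; normalized to no-enzyme, no-inhibitor ctrls; aprotinin intraplate ctrl.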

[12] = test system: Zika virus NS2B-NS3 protease; experiment: Primary screen GU AMC qHTS for Zika virus inhibitors (AID 1347154);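 further: 0% = no-inhibitor control and -100% = no-enzyme control; nearly all actives have a fitted effect of over 70% in size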
In short: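 Unlinked Zika NS2B hydrophilic domain–NS3 protease complex at 25 nM in 10 mM Tris-HCl pH 8.0, 0.01% Tween 20, with an AMC peptide substrate. Fluorescence change (340/450 nm) over 15 min at room temperature, normalized to controls, fitted to 4-parameter Hill.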

[13] = Counterscreen qHTS for small molecule stabilizers of the endoplasmic reticulum resident proteome: GLuc-NoTag assay (AID 1508627);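 further: SH-SY5Y cells given compound then 100 nM thapsigargin to empty ER calcium; 0% = thapsigargin alone and -100% = DMSO vehicle control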
In short: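 Counterscreen line: SH-SY5Y-GLuc-NoTag. Seed, 5 h; compound, 19 h; thapsigargin 100 nM, 4 h; 37C/5% CO2. Readout: secreted GLuc luminescence, coelenterazine 0.07x final, no lysis.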

[14] = Primary qHTS for small molecule stabilizers of the endoplasmic reticulum resident proteome: Secreted ER Calcium Modulated Protein (SERCaMP) assay (AID 1508630); further: on the % scale 0 is the no-effect control and ±100 the full control effect
In short: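 The SH-SY5Y reporter protocol was run at 3 concentrations up to 38.3 uM (primary) or 11 concentrations (follow-up): 16 h compound, 100 nM thapsigargin for 4 h, then extracellular luciferase luminescence.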

NIH3T3 = experiment: qHTS assay to identify novel small-molecules to repurpose for Merkel cell carcinoma treatment (AID 1296009); conditions: MCC and control cell lines, CellTiter-Glo viability, 72 h; series mostly up to 9.27 µM; further: nearly all actives have a fitted effect of over 60% in size; further: potency means the concentration at half of the fitted maximal effect
In short: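 Dose-response viability screen; 72 hr exposure at 37 degree celsius; CellTiter-Glo added, 10 min room temperature, luminescence read; RLUs scaled between no-cell and DMSO wells.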

[15] = Primary qHTS for inhibitors of La Crosse Virus (LACV) - induced cell death in SH-SY5Y cells (AID 1508616);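 further: top concentration of the series differs between compounds; 0% = infected DMSO wells and 100% = uninfected DMSO wells; higher means more rescue of cells from virus-induced death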
In short: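 Rescue of virus-induced death was read as ATPLite luminescence after 6 days at 37C, scaled between DMSO wells with LACV and without virus. Cells were SH-SY5Y, 6000/well, infected at 0.01 MOI after compound addition.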

[16] = Drug repurposing screens with cells derived from glioblastoma tumor samples (AID 1345199); conditions: GBM patient neurospheres viability, ATP luminescence, 48 h; further: on the % scale 0 is the no-effect control and ±100 the full control effect; nearly all actives have a fitted effect of over 40% in size
In short: (§2)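 Primary testing used CD133+ neurospheres from four GBM patients, seven concentrations, 48 h exposure and ATP-based viability; confirmation added three slower-growing patient lines.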

astro = experiment: as above; conditions: viability, ATP luminescence, 48 h; series mostly up to 45.9 µM
In short: as §2

[17] = qHTS profiling for inhibitors of Plasmodium falciparum proliferation (AID 504749); further: potency means the concentration at half of the fitted maximal effect; nearly all actives have a fitted effect of over 60% in size; conditions: P. falciparum in erythrocytes, SYBR Green DNA, 72 h
In short: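 Each compound contacts P. falciparum-infected red blood cells for 72 h at 37 C; lysis buffer (Tris, EDTA, saponin, Triton X, SYBR Green I) is added and fluorescence measured next morning; values normalized to controls.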

Sequence of Furin (Homo sapiens) (P09958 whole entry, looked up): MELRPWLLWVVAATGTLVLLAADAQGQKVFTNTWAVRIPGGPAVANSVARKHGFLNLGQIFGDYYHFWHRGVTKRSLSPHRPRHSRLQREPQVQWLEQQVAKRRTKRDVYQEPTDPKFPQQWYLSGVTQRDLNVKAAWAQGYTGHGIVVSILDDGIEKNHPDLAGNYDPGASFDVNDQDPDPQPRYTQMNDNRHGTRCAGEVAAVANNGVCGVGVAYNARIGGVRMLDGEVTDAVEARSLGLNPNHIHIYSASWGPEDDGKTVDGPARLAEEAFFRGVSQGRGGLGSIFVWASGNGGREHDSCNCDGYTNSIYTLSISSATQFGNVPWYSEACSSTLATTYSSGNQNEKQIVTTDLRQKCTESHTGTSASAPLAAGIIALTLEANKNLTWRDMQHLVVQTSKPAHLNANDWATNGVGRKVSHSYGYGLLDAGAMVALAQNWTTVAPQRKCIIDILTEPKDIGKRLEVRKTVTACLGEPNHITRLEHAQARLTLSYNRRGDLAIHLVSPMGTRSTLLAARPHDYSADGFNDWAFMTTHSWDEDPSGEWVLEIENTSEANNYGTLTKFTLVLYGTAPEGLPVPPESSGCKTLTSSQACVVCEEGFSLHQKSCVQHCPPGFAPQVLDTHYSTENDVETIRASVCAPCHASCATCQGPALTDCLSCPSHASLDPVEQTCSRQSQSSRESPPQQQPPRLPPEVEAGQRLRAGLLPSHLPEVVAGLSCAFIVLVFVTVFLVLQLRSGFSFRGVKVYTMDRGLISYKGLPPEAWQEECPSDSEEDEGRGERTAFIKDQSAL
Sequence of Calcium and integrin-binding protein 1 (Homo sapiens) (Q99828 whole entry, looked up): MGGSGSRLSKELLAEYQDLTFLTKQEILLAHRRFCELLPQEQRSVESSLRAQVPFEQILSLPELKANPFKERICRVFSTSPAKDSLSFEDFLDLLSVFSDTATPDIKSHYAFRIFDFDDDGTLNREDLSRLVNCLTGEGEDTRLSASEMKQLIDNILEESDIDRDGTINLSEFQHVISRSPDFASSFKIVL
Sequence of Cytochrome P450 3A4 (Homo sapiens) (P08684 whole entry, looked up): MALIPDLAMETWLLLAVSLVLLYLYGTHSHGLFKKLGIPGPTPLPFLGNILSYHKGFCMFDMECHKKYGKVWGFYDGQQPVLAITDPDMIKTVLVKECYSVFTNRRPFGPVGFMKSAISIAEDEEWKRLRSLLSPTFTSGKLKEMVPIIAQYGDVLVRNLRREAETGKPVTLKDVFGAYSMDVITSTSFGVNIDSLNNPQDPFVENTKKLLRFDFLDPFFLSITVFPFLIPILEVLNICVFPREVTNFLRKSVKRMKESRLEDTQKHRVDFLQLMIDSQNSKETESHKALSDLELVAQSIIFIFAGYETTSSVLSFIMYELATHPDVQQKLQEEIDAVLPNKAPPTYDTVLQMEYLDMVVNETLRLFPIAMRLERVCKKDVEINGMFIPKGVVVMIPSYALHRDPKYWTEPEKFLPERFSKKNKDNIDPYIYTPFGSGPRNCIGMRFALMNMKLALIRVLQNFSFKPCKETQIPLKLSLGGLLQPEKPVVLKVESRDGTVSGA

C[C@@H]1COCCN1c1cc(C2(S(C)(=N)=O)CC2)nc(-c2ccnc3[nH]ccc23)n1 (stereo not given in full)
Potency [1]: 6.51 µM (active)

CCOC(=O)c1cccc(CNc2ccc(N(C)C(=O)Nc3ccccc3)cc2)c1
outcome [2]: inactive

CC1CCN(C(c2ccc(F)cc2)c2ccc(C(C)C(=O)O)cc2-c2ccc(C(F)(F)F)cc2)CC1 (stereo not given)
Potency (Furin (Homo sapiens)): inactive
Potency [3]: 15.6 µM (active)
Potency [4]: 3.93 µM (active)
Potency [5]: 0.891 µM (active)
Potency [6]: 18.6 µM (active)
Potency [7]: inactive

Cc1ccc(C(=O)N2CCN(c3ccc([N+](=O)[O-])cc3)CC2)cc1Cl
outcome [8]: inactive

Cn1cnc(-c2nccc3c(=O)[nH]c(OCCCC(F)(F)F)nc23)c1
outcome [9]: inactive

O=C(NCc1ccc(Oc2ccccc2)cc1)c1nc(-c2cc(Br)c(O)c(Br)c2)no1
Potency [10]: 7.08 µM (active)
Potency [5]: 2.51 µM (active)
Potency [11]: 1.58 µM (active)
Potency [7]: inactive

Oc1ccc(Nc2nc(-c3ccc(Cl)cc3)cs2)cc1
Potency [12]: inactive
Potency [13]: inactive

O=C(NC(NC(=S)Nc1ccc(F)c([N+](=O)[O-])c1)C(Cl)(Cl)Cl)C(c1ccccc1)c1ccccc1 (stereo not given)
Potency [12]: inactive
Potency [14]: inactive

C=C1[C@@H](C2=CC(=O)OC2)CC[C@@]2(O)[C@@H]1CC1[C@H]2CC[C@@H]2C[C@@H](O[C@H]3O[C@@H](C)[C@@H](O[C@@H]4O[C@H](CO[C@@H]5O[C@H](CO)[C@@H](O)[C@H](O)[C@H]5O)[C@@H](O)[C@H](O)[C@H]4O)[C@H](OC)[C@H]3O)CC[C@]12C (stereo not given in full)
Potency (NIH3T3): inactive

C=CC(=O)Nc1cc(Nc2nccc(-c3cn(C)c4ccccc34)n2)c(OC)cc1N(C)CCN(C)C
Potency [1]: 10.3 µM (active)

Nc1nc(NCC2CCC(CNS(=O)(=O)c3cccc4ccccc34)CC2)nc2ccccc12 (stereo not given)
Potency [12]: inactive
Potency [14]: inactive

O=C(c1ccc(F)c(F)c1Nc1ccc(I)cc1F)N1CC(O)([C@@H]2CCCCN2)C1
Potency (NIH3T3): 9.2 µM (active)

CS(=O)(=O)c1ccc(-c2cn3ccccc3n2)cc1
Potency (Furin (Homo sapiens)): 5.39 µM (active)
Potency [3]: 24.1 µM (active)
Potency [6]: inactive
outcome [15]: inactive
Potency [14]: inactive

CN(CC(=O)N(Cc1ccc(C2CCCCC2)cc1)c1ccc(C(=O)O)cc1)S(=O)(=O)c1c(F)c(F)c(F)c(F)c1F
Potency [3]: 22.1 µM (active)
Potency [5]: 50.1 µM (active)
activity change, negative = inhibition [11]: -179% [at 100 µM]

COc1cc(N2CCN(C(C)=O)CC2)ccc1Nc1ncc(Cl)c(Nc2ccc(N3CCN(C(C)=O)CC3)cc2OC)n1
Potency [1]: 14.6 µM (active)

Cc1ccn(-c2cc(Cl)ccc2[C@@H](Oc2cc(-c3ccc(C[C@H](N)C(=O)O)cc3)nc(N)n2)C(F)(F)F)n1
Potency [4]: 22.1 µM (active)

CN(Cc1ccc(C(=O)O)cc1)c1ccc(OCc2c(-c3c(Cl)cccc3Cl)noc2C2CC2)nc1C(F)(F)F
Potency (Furin (Homo sapiens)): 9.61 µM (active)
Potency [3]: 13.9 µM (active)
Potency [4]: 2.21 µM (active)
Potency [5]: 3.98 µM (active)
Potency [6]: inactive
Potency [7]: inactive

COCCNCc1ccc(-c2cc3nccc(Oc4ccc(NC(=S)NC(=O)Cc5ccc(F)cc5)cc4F)c3s2)nc1
Potency [1]: 23.1 µM (active)

Nc1ccc(N)c([N+](=O)[O-])c1
outcome [15]: inactive
activity, negative = cell killing ([16]; at 91.6 µM (top of the series), tumour line D): -23.5%
Potency (astro): inactive

CCNC(=O)[C@@H]1CCCN1C(=O)[C@H](CCCN=C(N)N)NC(=O)[C@H](CC(C)C)NC(=O)[C@@H](CC(C)C)NC(=O)[C@H](Cc1ccc(O)cc1)NC(=O)[C@H](CO)NC(=O)[C@H](Cc1c[nH]c2ccccc12)NC(=O)[C@H](Cc1cnc[nH]1)NC(=O)[C@@H]1CCC(=O)N1
activity, negative = cell killing ([16]; at 45.9 µM (top of the series), tumour line B): -5.52%
activity, negative = cell killing ([16]; at 45.9 µM (top of the series), tumour line D): 4.71%
activity, negative = cell killing ([16]; at 46 µM (top of the series), tumour line A): -26.4%
activity, negative = cell killing ([16]; at 46.1 µM (top of the series), tumour line C): 1.53%
Potency (astro): inactive

O=C(CC1NCCC[C@H]1O)Cn1cnc2cc(Br)c(Cl)cc2c1=O (stereo not given in full)
Potency ([17]; parasite line A): 2 µM (active)
Potency ([17]; parasite line B): 3.55 µM (active)
